Measured values: PubChem BioAssay (NCATS)
Results filed as inconclusive are left out. The source made the active and inactive calls. Calls come from the whole dose curve; as a rule, active = well fitted cell-killing curve with a large enough effect; inconclusive = small, poorly fitted or top-dose-only effect, or effect the other way; inactive = flat fitted curve, though single readings scatter.

Assays:
Assay in all cases: Primary qHTS to identify gynecologic anti-cancer compounds using libraries of approved drugs and bioactive compounds (AID 1345084); note: nearly all actives have a fitted effect of over 55% in size
Hek293T = conditions: Gynecologic cancer cell panel viability, ATPlite luminescence, 48 h, control line for the selectivity index; series mostly up to 57.5 µM
In short: (§1)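 48 h compound exposure at 37 C, 5% CO2; five-point qHTS. ATPlite luminescence readout of cell ATP.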

JEG-3 = conditions: Gynecologic cancer cell panel viability, ATPlite luminescence, 48 h; series mostly up to 57.5 µM
In short: as §1

OV90 = conditions: Gynecologic cancer cell panel viability, ATPlite luminescence, 48 h; series mostly up to 57.5 µM
In short: as §1

PA-1 = conditions: Gynecologic cancer cell panel viability, ATPlite luminescence, 48 h; series mostly up to 57.5 µM
In short: as §1

SKOV3 = conditions: Gynecologic cancer cell panel viability, ATPlite luminescence, 48 h; series mostly up to 57.5 µM
In short: as §1

Tov-21-G = conditions: Gynecologic cancer cell panel viability, ATPlite luminescence, 48 h; series mostly up to 57.5 µM
In short: as §1

Tov112D = conditions: Gynecologic cancer cell panel viability, ATPlite luminescence, 48 h; series mostly up to 57.5 µM
In short: as §1
% is set by controls: 0 for no effect and ±100 for the full control effect.

CCN(c1cc(C#CCN2CCOCC2)cc(C(=O)NCc2c(C)cc(C)[nH]c2=O)c1C)C1CCC(N(C)CCOC)CC1 (stereo unspecified)
inactive: Potency (Hek293T) | Potency (JEG-3) | Potency (OV90) | Potency (PA-1) | Potency (SKOV3) | Potency (Tov-21-G) | Potency (Tov112D)

NC(=O)[C@H]1CCCCc2c1[nH]c1ccc(Cl)cc21
inactive: Potency (Hek293T) | Potency (JEG-3) | Potency (OV90) | Potency (PA-1) | Potency (SKOV3) | Potency (Tov-21-G) | Potency (Tov112D)

COC1(CC(C)C)NC(=O)C(O)(Cc2ccccc2)NC1=O (stereo unspecified)
inactive: Potency (Hek293T) | Potency (JEG-3) | Potency (OV90) | Potency (PA-1) | Potency (SKOV3) | Potency (Tov-21-G) | Potency (Tov112D)

COC(=O)C1=CO[C@@H](O[C@@H]2O[C@H](CO)[C@@H](O)[C@H](O)[C@H]2O)[C@@H]2[C@@H](C)[C@@H](O)C[C@H]12
inactive: Potency (Hek293T) | Potency (JEG-3) | Potency (OV90) | Potency (PA-1) | Potency (SKOV3) | Potency (Tov-21-G) | Potency (Tov112D)

Cn1ccnc1CCOC(c1cc2nccc(C(=O)O)c2[nH]1)c1ccccc1Cl (stereo unspecified)
inactive: Potency (Hek293T) | Potency (JEG-3) | Potency (OV90) | Potency (PA-1) | Potency (SKOV3) | Potency (Tov-21-G) | Potency (Tov112D)

C=C1C2=CC(O)C(C)C1(C)CC/C(C)=C/CCC1(C)OC1C2=O (stereo unspecified)
inactive: Potency (Hek293T) | Potency (JEG-3) | Potency (OV90) | Potency (PA-1) | Potency (SKOV3) | Potency (Tov-21-G) | Potency (Tov112D)

C=C(C)[C@@H](C)[C@H]1O[C@]23C[C@]4(CO2)C(CCC2[C@@]5(C)CC[C@H](O[C@@H]6OC[C@H](O)[C@H](O[C@@H]7O[C@H](CO)[C@@H](O)[C@H](O)[C@H]7O)[C@H]6O[C@@H]6O[C@@H](CO)[C@H](O)[C@H]6O)C(C)(C)C5CC[C@]24C)C3[C@@](C)(O)[C@@H]1OC(C)=O (stereo partly specified)
inactive: activity change, negative = cytotoxicity (Hek293T) -2.35% [at 11.6 µM] | activity change, negative = cytotoxicity (JEG-3) 10.2% [at 11.6 µM] | activity change, negative = cytotoxicity (OV90) 2.63% [at 11.6 µM] | activity change, negative = cytotoxicity (PA-1) 20.8% [at 11.6 µM] | activity change, negative = cytotoxicity (SKOV3) 6.78% [at 11.6 µM] | activity change, negative = cytotoxicity (Tov-21-G) 0.172% [at 11.6 µM] | activity change, negative = cytotoxicity (Tov112D) 3.31% [at 11.6 µM]

CC12CCC3c4ccc(O)cc4CCC3C1CCC2OC1OC(C(=O)O)C(O)C(O)C1O (stereo unspecified)
inactive: Potency (Hek293T) | Potency (JEG-3) | Potency (OV90) | Potency (PA-1) | Potency (SKOV3) | Potency (Tov-21-G) | Potency (Tov112D)

Cc1c(N2C(=O)c3ccc(C(=O)O)cc3C2=O)c(=O)n(-c2ccccc2)n1C
inactive: Potency (Hek293T) | Potency (JEG-3) | Potency (OV90) | Potency (PA-1) | Potency (SKOV3) | Potency (Tov-21-G) | Potency (Tov112D)

C[C@]1(O)CC[C@@H]2C(C(=O)O)=CO[C@@H](O[C@@H]3O[C@H](COC(=O)c4ccc(O)cc4)[C@@H](O)[C@H](O)[C@H]3O)[C@@H]21
inactive: Potency (Hek293T) | Potency (JEG-3) | Potency (OV90) | Potency (PA-1) | Potency (SKOV3) | Potency (Tov-21-G) | Potency (Tov112D)

COc1ccc(/C=C/C(=O)O[C@H]2[C@@H]3C=CO[C@@H](O[C@@H]4O[C@H](CO)[C@@H](O)[C@H](O)[C@H]4O)[C@@H]3[C@@]3(CO)O[C@@H]23)cc1O
inactive: Potency (Hek293T) | Potency (JEG-3) | Potency (OV90) | Potency (PA-1) | Potency (SKOV3) | Potency (Tov-21-G) | Potency (Tov112D)

C=C(C)C(=O)O[C@H]1C[C@@](C)(OC(C)=O)[C@@]2(O)CC[C@@](C)(O)[C@H](OC(C)=O)[C@@]23OC(=O)C(COC)=C13
inactive: Potency (Hek293T) | Potency (JEG-3) | Potency (OV90) | Potency (PA-1) | Potency (SKOV3) | Potency (Tov-21-G) | Potency (Tov112D)

C[C@@H]1O[C@@H](O[C@H]2[C@H](OC(=O)[C@]34CCC(C)(C)C[C@H]3C3=CCC5[C@@]6(C)CC[C@H](O[C@@H]7O[C@H](CO[C@@H]8OC[C@H](O)[C@H](O)[C@H]8O)[C@@H](O)[C@H](O)[C@H]7O)C(C)(C)C6CC[C@@]5(C)[C@]3(C)C[C@H]4O)OC[C@@H](O)[C@@H]2O)[C@H](O)[C@H](O)[C@H]1O[C@@H]1OC[C@H](O)[C@H](O[C@@H]2OC[C@@H](O)[C@H](O)[C@H]2O)[C@H]1O (stereo partly specified)
inactive: activity change, negative = cytotoxicity (Hek293T) -6.63% [at 6.55 µM] | activity change, negative = cytotoxicity (JEG-3) -1.75% [at 6.55 µM] | activity change, negative = cytotoxicity (OV90) -10.8% [at 6.55 µM] | activity change, negative = cytotoxicity (PA-1) 1.4% [at 6.55 µM] | activity change, negative = cytotoxicity (SKOV3) 14.1% [at 6.55 µM] | activity change, negative = cytotoxicity (Tov-21-G) -9.88% [at 6.55 µM] | activity change, negative = cytotoxicity (Tov112D) 9.32% [at 6.55 µM]

CCOc1nc2cccc(C(=O)OCc3oc(=O)oc3C)c2n1Cc1ccc(-c2ccccc2-c2noc(O)n2)cc1
inactive: Potency (Hek293T) | Potency (JEG-3) | Potency (OV90) | Potency (PA-1) | Potency (SKOV3) | Potency (Tov-21-G) | Potency (Tov112D)

NC1CCC(N[C@@H]2C[C@H]2c2ccccc2)CC1 (stereo partly specified)
inactive: Potency (Hek293T) | Potency (JEG-3) | Potency (OV90) | Potency (PA-1) | Potency (SKOV3) | Potency (Tov-21-G) | Potency (Tov112D)

Cc1nn(C)c(COc2ccc(N3CCN(S(=O)(=O)N(C)C)CC3)cc2)c1-c1cccc2c(CCCOc3cccc4ccccc34)c(C(=O)O)n(CCN3CCOCC3)c12
inactive: Potency (Hek293T) | Potency (JEG-3) | Potency (OV90) | Potency (PA-1) | Potency (SKOV3) | Potency (Tov-21-G) | Potency (Tov112D)

CC(C)c1cc2c(c(O)c1O[C@@H]1O[C@H](CO)[C@@H](O)[C@H](O)[C@H]1O)CC1(O)CCC(O)C(C)(C)C1CC2 (stereo partly specified)
inactive: Potency (Hek293T) | Potency (JEG-3) | Potency (OV90) | Potency (PA-1) | Potency (SKOV3) | Potency (Tov-21-G) | Potency (Tov112D)

C=C1CC2[C@]3(C)C(=C(O)C(=O)[C@@]2(C)[C@]2(C(=O)OC)C(=O)C(C)OC(=O)[C@@]12C)C(C)(C)C(=O)CC3O (stereo partly specified)
inactive: Potency (Hek293T) | Potency (JEG-3) | Potency (OV90) | Potency (PA-1) | Potency (SKOV3) | Potency (Tov-21-G) | Potency (Tov112D)

C/C=C1/[C@H](O[C@@H]2O[C@H](CO)[C@@H](O)[C@H](O)[C@H]2O)OC=C(C(=O)OC)[C@H]1CC(=O)O[C@@H]1O[C@H](CO)[C@@H](O)[C@H](O)[C@H]1O
inactive: Potency (Hek293T) | Potency (JEG-3) | Potency (OV90) | Potency (PA-1) | Potency (SKOV3) | Potency (Tov-21-G) | Potency (Tov112D)

CC(C)C(=O)c1cn(CC(=O)COc2ccc(Oc3ccccc3)cc2)c2ccc(C(=O)O)cc12
inactive: Potency (Hek293T) | Potency (JEG-3) | Potency (OV90) | Potency (PA-1) | Potency (SKOV3) | Potency (Tov-21-G) | Potency (Tov112D)

CCC(C)(O)C(O)C(=O)OCc1ccc(O[C@@H]2O[C@H](CO)[C@@H](O)[C@H](O)[C@H]2O)c(OC)c1 (stereo partly specified)
inactive: Potency (Hek293T) | Potency (JEG-3) | Potency (OV90) | Potency (PA-1) | Potency (SKOV3) | Potency (Tov-21-G) | Potency (Tov112D)

COc1ncc(-c2ccc3c(Nc4cc(Oc5cc(F)cc(F)c5)cc(C(=O)O)c4)c(S(=O)(=O)NC4CC4)cnc3c2)c(OC)n1
inactive: Potency (Hek293T) | Potency (JEG-3) | Potency (OV90) | Potency (PA-1) | Potency (SKOV3) | Potency (Tov-21-G) | Potency (Tov112D)

C/C(=C/CCC(CO)C1CCC2(C)C3CCC4C(C)(C)C(OC5OC(CO)C(O)C(O)C5O)CC(O)C45CC35CCC12C)COC1OC(CO)C(O)C(O)C1O (stereo unspecified)
inactive: Potency (Hek293T) | Potency (JEG-3) | Potency (OV90) | Potency (PA-1) | Potency (SKOV3) | Potency (Tov-21-G) | Potency (Tov112D)
